Among the data in PubChem BioAssay (NCATS) are Potency, activity change, negative = inhibition and activity change, negative = cytotoxic values, retold here.

The nature of assay [1]: NS1 protein of Zika virus - qHTS assay to identify small molecule inhibitors in human HEK 293 cells (AID 1347053).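 Further: series mostly up to about 46 µM; plate controls were infected untreated cells for no effect and uninfected cells for full effect; nearly all actives have a fitted effect of over 55% in size.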 The gist of the method: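 Compound-treated (1 h pre-infection) HEK 293 cells infected with ZIKV MR766, MOI = 0.5; after 24 h at 37 C, NS1 read by TR-FRET; data normalized to uninfected and infected controls.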
A short description of assay [2]: qHTS of pediatric cancer cell lines to identify multiple opportunities for drug repurposing: Primary screen for TC32 cells (AID 1347089). Further: nearly all actives have a fitted effect of over 60% in size. Further: potency means the concentration at half of the fitted maximal effect. On activity change, negative = cytotoxic: on the % scale 0 is the no-effect control and ±100 the full control effect. The gist of the method:
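In the primary qHTS, MIPE compounds were tested at 11 concentrations (0.78 nM to 46 µM) and NPC compounds at 8 (0.59 nM to 46 µM) on TC32 cells for 48 h. CellTiter-Glo luminescence gave viability.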

Assay [3] is described as follows: qHTS of pediatric cancer cell lines to identify multiple opportunities for drug repurposing: Primary screen for DAOY cells (AID 1347090).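 Further: series mostly up to about 46 µM; plate controls were DMSO for no effect and bortezomib for full effect; nearly all actives have a fitted effect of over 55% in size.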 The essentials:
(§1)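 Eight- or eleven-point concentration series, 48 h treatment at 37 degrees C in growth media; readout CellTiter-Glo luminescence. Potency and efficacy were taken from the concentration-response curves.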
(Quantitative high-throughput screening tests each substance at several concentrations.)

Assay [4] is described as follows: qHTS of pediatric cancer cell lines to identify multiple opportunities for drug repurposing: Primary screen for SJ-GBM2 cells (AID 1347091).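 Further: plate controls were DMSO neutral control for no effect and bortezomib for full effect.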 The essentials: as §1
Assay [5] can be described thus: qHTS of pediatric cancer cell lines to identify multiple opportunities for drug repurposing: Primary screen for A673 cells (AID 1347092). Further: nearly all actives have a fitted effect of over 45% in size. Further: potency means the concentration at half of the fitted maximal effect. On activity change, negative = cytotoxic: on the % scale 0 is the no-effect control and ±100 the full control effect. The gist of the method:
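48 h compound exposure, A673, 500-1,000 cells/well, 37 degrees C/5% CO2. MIPE: 11-point, 0.78 nM-46 µM; NPC: 8-point, 0.59 nM-46 µM (final). Readout CellTiter-Glo luminescence after 15 min RT.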

A short description of assay [6]: qHTS of pediatric cancer cell lines to identify multiple opportunities for drug repurposing: Primary screen for SK-N-MC cells (AID 1347093). Further: potency means the concentration at half of the fitted maximal effect.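 On activity change, negative = cytotoxic: series mostly up to about 46 µM; plate controls were DMSO neutral control for no effect and bortezomib for full effect.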 The essentials:
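Metabolically active cells were quantified by ATP-dependent luminescence (CellTiter-Glo, 15 min at room temperature) following 48 h treatment. Cells had been plated at 500-1,000 per well and settled for 5 h beforehand.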

The nature of assay [7]: qHTS of pediatric cancer cell lines to identify multiple opportunities for drug repurposing: Primary screen for BT-37 cells (AID 1347094). Further: potency means the concentration at half of the fitted maximal effect.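 On activity change, negative = cytotoxic: series mostly up to about 57 µM; plate controls were DMSO for no effect and bortezomib for full effect.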 The essentials: (§2)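 Plated cells (500-1,000 per well, growth media) were allowed to settle for 5 hours, treated with compound dilutions for 48 hours, then lysed with CellTiter-Glo for 15 min at room temperature before luminescence reading.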

Assay [8] is described as follows: qHTS of pediatric cancer cell lines to identify multiple opportunities for drug repurposing: Primary screen for NB-EBc1 cells (AID 1347095).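 Further: plate controls were DMSO neutral control for no effect and bortezomib for full effect.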 The essentials:
as §2

Assay [9] can be described thus: qHTS of pediatric cancer cell lines to identify multiple opportunities for drug repurposing: Primary screen for Saos-2 cells (AID 1347097). Further: nearly all actives have a fitted effect of over 40% in size. Further: potency means the concentration at half of the fitted maximal effect. On activity change, negative = cytotoxic: on the % scale 0 is the no-effect control and ±100 the full control effect. The essentials: as §2
Assay [10] can be described thus: qHTS of pediatric cancer cell lines to identify multiple opportunities for drug repurposing: Primary screen for SK-N-SH cells (AID 1347098).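 Further: DMSO served as neutral control and bortezomib at 2.3 µM as positive control; on the % scale 0 is the no-effect control and ±100 the full control effect; nearly all actives have a fitted effect of over 65% in size.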 The essentials:
(§3)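 Cells (500-1,000/well) rested 5 h, then received compounds for 48 h; metabolically active cells were measured by CellTiter-Glo luminescence. Final concentrations spanned up to 46 µM (MIPE, 11-point) or 0.59 nM-46 µM (NPC, 8-point) in primary screens, 11-point in follow-ups.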

The nature of assay [11]: qHTS of pediatric cancer cell lines to identify multiple opportunities for drug repurposing: Primary screen for NB1643 cells (AID 1347099). Further: nearly all actives have a fitted effect of over 50% in size. Further: potency means the concentration at half of the fitted maximal effect.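 On activity change, negative = cytotoxic: plate controls were DMSO neutral control for no effect and bortezomib positive control for full effect.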 The essentials: as §2
The nature of assay [12]: qHTS of pediatric cancer cell lines to identify multiple opportunities for drug repurposing: Primary screen for LAN-5 cells (AID 1347100).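 Further: plate controls were DMSO neutral control for no effect and bortezomib positive control for full effect.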 The essentials:
(§4)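 Cells (500-1,000/well) in growth media were settled 5 h at 37 degrees C, then given compounds for 48 h. Viability was read as CellTiter-Glo luminescence. Primary runs used MIPE at 11 points (0.78 nM-46 µM) and NPC at 8 points (0.59 nM-46 µM); follow-ups used 11 points.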

Assay [13] in a line: qHTS of pediatric cancer cell lines to identify multiple opportunities for drug repurposing: Primary screen for BT-12 cells (AID 1347101). Further: nearly all actives have a fitted effect of over 25% in size. Further: potency means the concentration at half of the fitted maximal effect.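 On activity change, negative = cytotoxic: plate controls were DMSO for no effect and bortezomib positive control for full effect.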 The essentials:
as §3

Assay [14] is described as follows: qHTS of pediatric cancer cell lines to identify multiple opportunities for drug repurposing: Primary screen for U-2 OS cells (AID 1347096).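 Further: plate controls were DMSO wells for no effect and bortezomib positive control wells for full effect; nearly all actives have a fitted effect of over 50% in size.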 The essentials:
as §4

Structures are written as SMILES. Records with an inconclusive call do not appear. A number with no mark means an inactive call. Calls of active or inactive are those of the source. The call rests on the fitted dose curve; in most records, active means well fitted curve in the direction sought with a large enough effect; inconclusive means small, poorly fitted or top-dose-only effect, or another doubt; inactive means no such curve, though single readings can be large; an effect the other way counts as inactive or inconclusive.

On to `N[C@H](C(=O)O)c1ccc(O)cc1`, for which the Potency result in assay [1], in assay [2], in assay [3], in [4], in assay [5] and in [6] was “inactive” in each case. Besides, the Potency entry in assay [7], in assay [8], in assay [9], in [10], in [11] and in [12] was “inactive” throughout. Also, the Potency result in [13] was “inactive”.

As to `Nc1nc2c(ncn2CCC(CO)CO)c(=O)[nH]1`, the Potency result in assay [1], in [2], in assay [3], in assay [4], in assay [5] and in [6] was “inactive” in each case. The Potency result in assay [7], in assay [8], in assay [9], in [10], in assay [11] and in [12] was “inactive” in each case. In [13], the Potency result is “inactive”.

Consider `N[C@@H](CSSC[C@H](N)C(=O)O)C(=O)O`, for which the activity change, negative = inhibition in assay [1] is -26.2% [at 0.593 µM]. The activity change, negative = cytotoxic in assay [2] was 5.9% [at 0.594 µM]; in assay [3] it was 14.8% [at 0.597 µM]; in assay [4] it was 12.9% [at 0.597 µM]; in assay [6], -7.24% [at 0.597 µM]; in assay [7], 3.9% [at 0.745 µM]; in assay [8], -0.714% [at 0.597 µM]. Besides, the activity change, negative = cytotoxic in assay [14] was 6.12% [at 0.597 µM]; in assay [9] it was -6.38% [at 0.597 µM]; in assay [11], -5.83% [at 0.597 µM]; in [12], 6.24% [at 0.597 µM]; in assay [13], 5.67% [at 0.745 µM].

`CC1(C)Oc2ccc(C#N)cc2[C@@H](N2CCCC2=O)[C@@H]1O`: the Potency result in assay [1], in assay [2], in assay [3], in assay [4], in assay [5] and in assay [6] was “inactive” each time. Further, the Potency result in assay [7], in [8], in assay [14], in [10], in assay [11] and in [12] was “inactive” in each case. Moreover, the Potency entry in [13] is “inactive”.

On to `COc1ccc2c(c1)C(=O)N(CCc1ccc(S(=O)(=O)NC(=O)NC3CCCCC3)cc1)C(=O)C2(C)C`, for which the Potency entry in assay [1], in assay [2], in assay [3], in [4], in [5] and in [7] was “inactive” throughout. For the same molecule, the Potency entry in [8], in assay [9], in [10], in [11], in assay [12] and in assay [13] was “inactive” each time.

In the case of `CCN(CC)CCNC(C(=O)OCCC(C)C)c1ccccc1` (centres undefined), the Potency result in assay [1], in assay [2], in assay [3], in assay [4], in assay [6] and in [7] was “inactive” throughout. The Potency entry in assay [8], in assay [14], in [9], in assay [10], in assay [11] and in assay [12] was “inactive” throughout. Further, in assay [13], the Potency entry was “inactive”.

As for `CN1[C@@H]2CC[C@H]1CC(OC(=O)C(O)c1ccccc1)C2` (some centres undefined), the Potency result in assay [1], in assay [2], in [3], in assay [4], in [5] and in [6] was “inactive” in each case. For the same molecule, the Potency result in assay [7], in assay [8], in assay [9], in assay [10], in [11] and in assay [12] was “inactive” each time. Besides, the Potency result in assay [13] is “inactive”.

For `CCCOC(=O)c1ccccc1`, the Potency result in assay [1], in assay [2], in assay [3], in [4], in [6] and in assay [7] was “inactive” in each case. Further, the Potency result in assay [8], in assay [9], in [10], in [11], in [12] and in assay [13] was “inactive” in each case.

Turning to `COc1cc(C)c(Cc2cnc(N)nc2N)cc1OC`, the Potency result in [1], in assay [2], in assay [3], in assay [4], in assay [5] and in assay [7] was “inactive” in each case. Besides, the Potency entry in assay [8], in assay [14], in assay [10], in assay [12] and in [13] was “inactive” throughout. In assay [6], the Potency is 11.9 µM (active).

As to `CN(C)CCN(Cc1ccccc1)c1ccccn1`, the Potency entry in assay [1], in [2], in assay [3], in assay [4], in assay [5] and in assay [7] was “inactive” throughout. Moreover, the Potency entry in [8], in [14], in assay [9], in assay [10], in [11] and in assay [12] was “inactive” in each case. For the same molecule, the Potency result in assay [13] was “inactive”.

As for `c1ccc2c(CC3=NCCN3)cccc2c1`, the Potency entry in [1], in assay [2], in [3], in assay [4], in assay [5] and in assay [7] was “inactive” throughout. Further, the Potency result in assay [8], in assay [10], in [11] and in [12] was “inactive” throughout.

As to `NCCNCCNCCN`, the Potency result in assay [1], in [2], in assay [3], in assay [4], in [6] and in assay [7] was “inactive” each time. In addition, the Potency result in assay [8], in assay [14], in assay [9], in assay [10], in assay [11] and in [12] was “inactive” in each case. Also, in assay [13], the Potency result is “inactive”.

As for `N[C@@H](CSCCCO)C(=O)O`, the Potency entry in assay [1], in assay [2], in assay [3], in assay [4], in assay [5] and in assay [6] was “inactive” in each case. In addition, the Potency result in assay [7], in assay [8], in assay [9], in assay [10], in [11] and in assay [12] was “inactive” in each case. The Potency result in assay [13] is “inactive”.

Take `C[C@H]1O[C@H](O[C@H]2[C@H](O)[C@@H](O)[C@@H](O[C@H]3[C@H](O)[C@@H](O)[C@H](O)O[C@@H]3CO)O[C@@H]2CO)[C@H](O)[C@@H](O)[C@@H]1N[C@H]1C=C(CO)[C@@H](O)[C@H](O)[C@H]1O`: the Potency result in assay [1], in assay [2], in [3], in [4], in assay [6] and in [7] was “inactive” throughout. In addition, the Potency entry in assay [8], in [9], in assay [10], in [11], in assay [12] and in [13] was “inactive” in each case.

For `O=C1Nc2ccc(Cl)cc2[C@@](C#CC2CC2)(C(F)(F)F)O1`, the Potency entry in assay [1], in assay [2], in assay [14] and in [12] was “inactive” throughout.

Consider `Cc1ccc2nc(N)[nH]c(=O)c2c1Sc1ccncc1`, for which the Potency result in assay [1], in assay [14], in assay [10] and in [11] was “inactive” each time. Besides, the results for the Potency in [2], in [6] and in [9] were 8.36 µM (active), 0.944 µM (active) and 13.3 µM (active), respectively.

On to `CC[N+](CC)(CC)CCOc1ccc(/C=C/c2ccccc2)cc1`, for which the Potency result in [1] and in assay [14] was “inactive” throughout. Further, the Potency is 21 µM (active) in [2]; 2.66 µM (active) in assay [5]; 5.96 µM (active) in assay [6]; 15.5 µM (active) in assay [7]; 23.7 µM (active) in assay [9]; 13.3 µM (active) in assay [11]. In addition, the Potency in assay [13] was 3.47 µM (active).

Regarding `CN1[C@@H]2CC(OC(=O)[C@H](CO)c3ccccc3)C[C@H]1[C@@H]1O[C@@H]12` (some centres undefined), the Potency result in assay [1], in assay [2], in [4], in assay [5], in assay [6] and in [7] was “inactive” throughout. The Potency result in [8], in [14], in [9], in assay [10], in assay [11] and in assay [12] was “inactive” throughout. For the same molecule, the Potency result in [13] is “inactive”.

As for `C[C@@H](O)[C@H](N)C(=O)O`, the Potency result in assay [1], in assay [2], in [4], in assay [5], in assay [6] and in assay [7] was “inactive” in each case. Moreover, the Potency entry in [8], in assay [9], in assay [10], in [11], in assay [12] and in assay [13] was “inactive” in each case.
